Screen size: about 330,000 compounds; about 1,900 (0.58%) were called active. Another 4% or so got no clear call; they are omitted. Rule as the data show it: inconclusive = inhibition above about 70% without an active follow-up result; inactive = below that. The list is a sample of the results. Potency and affinity values are given separately.
Test: M. tuberculosis growth inhibition, HTS (AID 449762);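 also: bacterial growth assessed after seven days of incubation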
Conditions: M. tuberculosis H37Rv growth inhibition, 7H9 media; at 25 µM; hits give high values

Structure (SMILES)	inhibition
Cc1ccc(N2CCN(S(=O)(=O)N3CCCCC3)CC2)cc1C	-2.98% (inactive)
CCOC(=O)C1=C(C)NC(SCC(=O)Nc2cc(C)on2)=C(C#N)C1c1cccs1 (centres undefined)	-1.09% (inactive)
CCOC(=O)C1=C(C)NC(SCC(N)=O)=C(C#N)C1c1cccs1 (centres undefined)	-3.02% (inactive)
O=C(COC(=O)c1cc(=O)[nH]c2ccccc12)NC(=O)c1ccccc1	-1.53% (inactive)
COc1ccc(Nc2nc(CC(C)=O)ns2)cc1OC	-2.22% (inactive)
O=C1CN(C(=O)CN2C(=O)NC(c3ccccc3)(c3ccccc3)C2=O)c2ccccc2N1	-4.74% (inactive)
CC(=O)N1CCN(C(=O)c2ccc(-c3cccc(C(F)(F)F)c3)o2)CC1	-1.68% (inactive)
O=C(c1ccc(-c2cccc(C(F)(F)F)c2)o1)N1CCCCCCC1	4.53% (inactive)
CCCCS(=O)(=O)N1CCC(C(=O)Oc2ccccc2OC)CC1	28.5% (inactive)
Cc1ccc(C(C(=O)Nc2ccc3c(c2)OCO3)N(C)C(=O)Cc2c[nH]c3ccccc23)cc1 (centres undefined)	-1.34% (inactive)
C/C(=C\C(=S)Nc1ccccc1)Nc1cccc2ccccc12	64.1% (inactive)
C/C(=C\C(=S)Nc1ccccc1)Nc1ccccc1	3.81% (inactive)
O=C(CC1CCCCC1)NCCCN1CCOCC1	-0.7% (inactive)
O=C(CSc1nc2[nH]c(=O)cc(O)c2s1)Nc1ccc(Br)cc1	-3.77% (inactive)
CC(=O)N1CCc2cc(Br)cc(S(=O)(=O)NCC3CCCO3)c21 (centres undefined)	0.13% (inactive)
COc1cc2cc(C(=O)N(C)Cc3ccccc3)[nH]c2cc1OC	6.88% (inactive)
COCCCn1c(SCc2ccc(OC)cc2)nc2cc(OC)c(OC)cc2c1=N	-4.77% (inactive)
COCCCn1c(SCc2ccccc2)nc2cc(OC)c(OC)cc2c1=N	-2.27% (inactive)
O=C(CN1C(=O)NC2(CCCC2)C1=O)OCc1cccc(Br)c1	-6.4% (inactive)
O=C(NC1CCSc2ccccc21)c1ccccc1Cl (centres undefined)	43.4% (inactive)
O=C(NC1CCSc2ccccc21)c1ccccc1F (centres undefined)	12.7% (inactive)
COc1ccc(OCc2n[nH]c(=S)n2-c2ccc(C)cc2)cc1	3.01% (inactive)
Cc1cc(=O)[nH]c(N/N=C/c2c(C)nn(-c3ccc(F)cc3)c2Cl)n1	0.52% (inactive)
Cc1ccc(-c2nc(N=Nc3ccc(O)cc3)n[nH]2)cc1	4.83% (inactive)

Structure (SMILES)	inhibition
Oc1ccc(N=Nc2n[nH]c(-c3ccc(Br)cc3)n2)cc1	4.79% (inactive)
CCC(CO)Oc1cc(NC(=O)c2ccc(N)cc2)c2ncn(C(C)C)c2c1 (centres undefined)	4.76% (inactive)
O=[N+]([O-])c1ccc(COc2ccc(-c3[nH]ncc3-c3ccccc3)c(O)c2)cc1	-2.72% (inactive)
CCOc1ccc(-c2[nH]ncc2-c2ccccc2)c(O)c1	9.38% (inactive)
COc1ccc(-c2[nH]ncc2-c2ccc(Cl)cc2)c(O)c1	41.7% (inactive)
COc1ccc(-c2cn[nH]c2-c2ccc(OCc3ccc([N+](=O)[O-])cc3)cc2O)cc1	8.94% (inactive)
Cc1cc(N2C(=O)C3CC=CCC3C2=O)cc(C)c1Br (centres undefined)	4.22% (inactive)
CC(=NNC(=O)c1ccc(NS(=O)(=O)c2ccc(Br)cc2)cc1)c1cccnc1	9.29% (inactive)
CC(C)Cc1nc2sc3c(=O)[nH]cnc3c2c2c1CCCC2	1.08% (inactive)
CCN(CC)C(=O)CNC(=S)N(CCCN1CCOCC1)Cc1cccs1	1.2% (inactive)
CCc1cc(-c2[nH]ncc2-c2ccc([N+](=O)[O-])cc2)c(O)cc1OC	1.64% (inactive)
CCCCn1c(NC(=S)Nc2ccccc2)nc2ccccc21	2.6% (inactive)
CCCn1c(NC(=S)Nc2ccccc2)nc2ccccc21	2.43% (inactive)
CSc1nc2ccsc2c(=O)n1-c1ccccn1	-2.21% (inactive)
CCn1c(C)nc2cc(C(=O)OCCC(F)(F)F)ccc21	-1.06% (inactive)
CCn1c(C)nc2cc(C(=O)OC)ccc21	-7.44% (inactive)
COc1ccccc1C(=O)NC(CCSC)C(=O)OCC(=O)N1CCCC1=O (centres undefined)	-5.17% (inactive)
COc1ccc(-c2c(C#Cc3ccsc3)c3cc(-c4ccc5cc[nH]c5c4)ccc3n2C)cc1	-6.96% (inactive)
CN(C)CCN(Cc1ccccc1)C(=O)[C@H](Cc1ccccc1)N1C(=O)c2ccccc2C1=O	-1.93% (inactive)
CSc1nsc(SCC(=O)Nc2ccccc2C(N)=O)n1	2.11% (inactive)
COc1ccc(NC(=O)CSc2nc(SC)ns2)c(OC)c1	4.38% (inactive)
O=C1/C(=C/c2ccc([N+](=O)[O-])cc2)C=C(c2ccccc2)N1c1ccccc1	10.5% (inactive)
O=C(O)c1cccc(N2C(=O)/C(=C/c3ccc([N+](=O)[O-])cc3)C=C2c2ccccc2)c1	7.59% (inactive)
COc1ccc(-n2c(SCC(=O)N3CCc4ccccc43)nnc2-c2c[nH]c3ccccc23)cc1	7.85% (inactive)

Structure (SMILES)	inhibition
COc1ccccc1N(CC(=O)NC(C)(C)C)C(=O)CCC(=O)Nc1nccs1	-0.5% (inactive)
CC1(CCc2ccccc2)NC(=O)N(CC(=O)Nc2ccc(S(N)(=O)=O)cc2)C1=O (centres undefined)	0.35% (inactive)
CNC[C@@H](C)NC[C@@H](Cc1ccccc1)NCCc1ccccc1	1.77% (inactive)
NC[C@H](Cc1ccccc1)NCCCCC1CCCCC1	-8.88% (inactive)
COc1cccc(NC(=O)COC(=O)c2ccccc2SCC(=O)N2CCCC2)c1	5.04% (inactive)
Cc1cc(=O)[nH]c(Nc2cccc(Cl)c2C)n1	1.14% (inactive)
O=C(NS(=O)(=O)c1ccccc1Cl)c1ccc[nH]1	2.54% (inactive)
CCOc1ccc(C(C)NC(=O)Cc2ccccc2)cc1OCC (centres undefined)	-8.29% (inactive)
OCCN1CCN(c2nc(NCc3ccco3)c3ccccc3n2)CC1	-0.19% (inactive)
OCCNc1nc(N2CCN(Cc3ccccc3)CC2)nc2ccccc12	5.92% (inactive)
CCc1cccc(CC)c1NC(=O)CSc1nc2ccc(N3C(=O)C4C(C3=O)[C@H]3C=C[C@@H]4C3)cc2s1 (some centres undefined)	-9.69% (inactive)
CCc1cccc(CC)c1NC(=O)CSc1nc2ccc(N3C(=O)C4C5C=CC(C5)C4C3=O)cc2s1 (centres undefined)	-11% (inactive)
COc1cc(C(=O)Nc2cccc(S(=O)(=O)NCc3ccco3)c2)cc(OC)c1OC	0.68% (inactive)
COc1ccc(CCC(C)NC(=O)CCc2ccccc2)c(OC)c1 (centres undefined)	4.05% (inactive)
COc1cc(/C=N/NC(=O)c2csc3c2CCCC3)ccc1OCCN1CCOCC1	-0.72% (inactive)
COc1cc(/C=N/NC(=O)c2cc3ccccc3cc2O)ccc1OCCN1CCCCC1	9.28% (inactive)
COc1ccccc1CNC(=O)CN1CCN(S(=O)(=O)c2cccs2)CC1	-5.5% (inactive)
CSCCC(NS(=O)(=O)c1ccc(Cl)cc1)C(=O)OCC(=O)NC1CCCCC1 (centres undefined)	1.43% (inactive)
COc1ccc(NC2=NC(C)(C)CS2)cc1	-0.92% (inactive)
Cc1ccc(C(=O)CNc2ccc(Br)cc2)cc1	2.6% (inactive)
Cc1ccc(C(=O)CCNc2ccc(Br)cc2)o1	-5.24% (inactive)
CC12CCC(C(=O)Nc3cccc4ccccc34)(C1Br)C2(C)C (centres undefined)	5.17% (inactive)
CCCCOc1ccc(-c2nc(SCC(N)=O)n[nH]2)cc1	48.6% (inactive)
CCOc1ccc(-c2cnc(SCC(N)=O)nc2N)cc1	62.7% (inactive)

Structure (SMILES)	inhibition
CCC1(c2ccc(F)cc2)NC(=O)N(CC(=O)N2c3ccccc3NC(=O)C2(C)C)C1=O (centres undefined)	1.45% (inactive)
CCOc1ccc(-n2c(Cc3ccccc3)nnc2SCc2c(C)noc2C)cc1	-5.75% (inactive)
COc1cc(-c2nc3ccc4ccccc4c3c3c2CCC3)ccc1O	-4% (inactive)
Oc1ccc(-c2nc3ccc4ccccc4c3c3c2CCC3)cc1O	-2.27% (inactive)
Cc1ccccc1NC(=O)CN1C(=O)NC2(CCc3ccccc32)C1=O (centres undefined)	8.44% (inactive)
Clc1ccc2c(NNc3ccccc3Cl)ccnc2c1	64.1% (inactive)
C/C(=N/Nc1ccnc2cc(Cl)ccc12)c1ccc(N)cc1	-2.9% (inactive)
CC/C(=N\Nc1ccnc2cc(Cl)ccc12)c1ccc(O)cc1	9.75% (inactive)
Oc1ccc(Nc2ccnc3cc(Cl)ccc23)cc1	7.94% (inactive)
COc1ccc(OC2C(=O)N(Cc3ccc(F)cc3)C2c2cc(OC)c(OC)c(OC)c2)cc1 (centres undefined)	20.5% (inactive)
COc1ccc(S(=O)(=O)Cc2ccc(C(=O)NC3CCC(C)CC3)o2)cc1 (centres undefined)	1.75% (inactive)
Cc1ccc(C(=O)CSc2nnc3n2CCCCC3)s1	-7.99% (inactive)
COCCCNC(=O)Nc1ccc2c(c1)N(C)C(=O)CS2	1.24% (inactive)
O=C(CN(CCc1ccccc1)C(=O)CNS(=O)(=O)c1ccc(F)cc1)NCc1ccco1	1.92% (inactive)
CCCCN1CCNC[C@@H]1c1ccccc1	-9.81% (inactive)
CCOC1OC(=O)C(Cl)=C1Nc1ccc(C)cc1C (centres undefined)	9.67% (inactive)
CCOC1OC(=O)C(Cl)=C1Nc1cc(C)ccc1C (centres undefined)	-3.33% (inactive)
Cc1ccc(NC(=O)C2CCN(C(=O)[C@@H]3Cc4ccccc4CN3)CC2)cc1	9.95% (inactive)
O=C(COC(=O)c1cc2ccccc2oc1=O)Nc1cccc(S(=O)(=O)N2CCCCCC2)c1	-4.32% (inactive)
CCOC(=O)Cc1csc(NC(=O)CSc2nnnn2-c2ccc(F)cc2)n1	-5.86% (inactive)
CCc1nnc(NC(=O)CN2C(=O)NC3(CC(C)CC(C)(C)C3)C2=O)s1 (centres undefined)	-0.6% (inactive)
CCOC(=O)c1sc(NC(=O)CN2C(=O)NC3(CC(C)CC(C)(C)C3)C2=O)c(C(=O)OCC)c1C (centres undefined)	5.68% (inactive)

— PubChem BioAssay AID449762 (Southern Research Specialized Biocontainment Screening …, 2010)
